According to PubChem BioAssay (NCI):
The panel holds about 83,000 compounds, 20% with a hit somewhere; the sample as a whole holds those more often.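 In brief: 96-well plates, 48 h treatment, single concentration, percent growth endpoint.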 Activity calls are given as the source filed them. How the source made its calls: active means growth percent below 10; inactive means the rest.

What was measured:
Assay in all cases: NCI-60 one-dose screen, 48 h (100 = growth as untreated, 0 = no growth, -100 = all killed)
Conditions in all cases: 10 µM unless noted
HCT-15 colon = system: HCT-15 colon
HT29 colon = system: HT29 colon
SNB-75 CNS = system: SNB-75 CNS
SNB-19 CNS = system: SNB-19 CNS
U251 CNS = system: U251 CNS
PC-3 prostate = system: PC-3 prostate
SK-MEL-5 melanoma = system: SK-MEL-5 melanoma
UACC-62 melanoma = system: UACC-62 melanoma
LOX IMVI melanoma = system: LOX IMVI melanoma
SK-MEL-28 melanoma = system: SK-MEL-28 melanoma
SK-MEL-2 melanoma = system: SK-MEL-2 melanoma
EKVX NSCLC = system: EKVX NSCLC
SN12C renal = system: SN12C renal
UO-31 renal = system: UO-31 renal
TK-10 renal = system: TK-10 renal
ACHN renal = system: ACHN renal
CAKI-1 renal = system: CAKI-1 renal
A498 renal = system: A498 renal
CCRF-CEM leukemia = system: CCRF-CEM leukemia
MOLT-4 leukemia = system: MOLT-4 leukemia

Measured: growth

O=C(O)c1ccc(-n2cc(CNc3ccc(C(F)(F)F)cc3)c(-c3ccccc3)n2)cc1
inactive: HCT-15 colon 84.3% | HT29 colon 114% | SNB-75 CNS 92.1% | SNB-19 CNS 102% | U251 CNS 81% | PC-3 prostate 79.7% | SK-MEL-5 melanoma 91.5% | UACC-62 melanoma 72.9% | LOX IMVI melanoma 89.2% | SK-MEL-28 melanoma 95.2% | SK-MEL-2 melanoma 93.8% | EKVX NSCLC 91.8% | SN12C renal 94.6% | UO-31 renal 80.5% | TK-10 renal 110% | ACHN renal 88.9% | CAKI-1 renal 87.2% | A498 renal 87.6% | CCRF-CEM leukemia 91.4% | MOLT-4 leukemia 76.5%

CCN1C(=O)N(CC)C2C1NN=c1s/c(=C3\C(=O)N(C4CCCC4)c4ccccc43)c(=O)n12 (configuration not stated)
inactive: HCT-15 colon 15.8% | SNB-19 CNS 34.9% | U251 CNS 18.3% | PC-3 prostate 25.3% | SK-MEL-5 melanoma 12.7% | UACC-62 melanoma 34.9% | LOX IMVI melanoma 30.3% | SK-MEL-28 melanoma 57.9% | SK-MEL-2 melanoma 41.3% | EKVX NSCLC 56.1% | SN12C renal 31.6% | UO-31 renal 37.2% | TK-10 renal 24.4% | ACHN renal 31.9% | CAKI-1 renal 32.1%
active: HT29 colon 1.3% | SNB-75 CNS -21.9% | A498 renal -25.9% | MOLT-4 leukemia 7.37%

COc1ccc(/C(=N/O)c2cc(F)c(F)c(OC)c2F)cc1O
active: SNB-75 CNS -11% | SK-MEL-2 melanoma 3.65% | A498 renal 2.7%
inactive: HCT-15 colon 22.9% | HT29 colon 28% | SNB-19 CNS 38.8% | U251 CNS 18.2% | PC-3 prostate 21.5% | SK-MEL-5 melanoma 14.1% | UACC-62 melanoma 29.8% | LOX IMVI melanoma 46.5% | SK-MEL-28 melanoma 66.9% | EKVX NSCLC 45.5% | SN12C renal 45.7% | UO-31 renal 52.6% | TK-10 renal 88.7% | ACHN renal 48.4% | CAKI-1 renal 28.1% | CCRF-CEM leukemia 15.5% | MOLT-4 leukemia 37.4%

Cc1ccccc1C(=O)c1ccccc1C(=O)O
inactive: HCT-15 colon 107% | HT29 colon 111% | SNB-75 CNS 84.8% | SNB-19 CNS 111% | U251 CNS 104% | PC-3 prostate 96.8% | SK-MEL-5 melanoma 104% | UACC-62 melanoma 104% | LOX IMVI melanoma 95.9% | SK-MEL-28 melanoma 109% | SK-MEL-2 melanoma 124% | EKVX NSCLC 105% | SN12C renal 105% | UO-31 renal 89.7% | TK-10 renal 96.5% | ACHN renal 111% | CAKI-1 renal 88.8% | A498 renal 126% | CCRF-CEM leukemia 103% | MOLT-4 leukemia 99.5%

Cc1ccc(-c2csc3nc(C)c(CCCl)c(=O)n23)cc1
inactive: HCT-15 colon 98.5% | HT29 colon 105% | SNB-75 CNS 74.7% | SNB-19 CNS 100% | U251 CNS 106% | PC-3 prostate 83.5% | SK-MEL-5 melanoma 89.7% | UACC-62 melanoma 88.2% | LOX IMVI melanoma 89.1% | SK-MEL-28 melanoma 113% | SK-MEL-2 melanoma 94.5% | EKVX NSCLC 76.8% | SN12C renal 101% | UO-31 renal 70.4% | TK-10 renal 113% | ACHN renal 99% | A498 renal 104% | CCRF-CEM leukemia 104% | MOLT-4 leukemia 85.6%

COc1ccc(C2NC3=C(CCCC3)C(C#N)(C#N)C2(C#N)C#N)cc1 (configuration not stated)
inactive: HCT-15 colon 65.9% | HT29 colon 79.9% | SNB-75 CNS 88.6% | SNB-19 CNS 88.5% | U251 CNS 107% | PC-3 prostate 104% | SK-MEL-5 melanoma 101% | UACC-62 melanoma 75.4% | LOX IMVI melanoma 91.8% | SK-MEL-28 melanoma 106% | SK-MEL-2 melanoma 98.8% | EKVX NSCLC 88.2% | SN12C renal 88.7% | UO-31 renal 75.7% | TK-10 renal 79.7% | ACHN renal 37.1% | CAKI-1 renal 78% | A498 renal 111%
active: CCRF-CEM leukemia 7.38% | MOLT-4 leukemia 9.29%

COc1ccc(N=C2NN=C(c3ccc(F)cc3)CS2)cc1OC
inactive: HCT-15 colon 96.5% | HT29 colon 100% | SNB-75 CNS 123% | SNB-19 CNS 94.3% | U251 CNS 87.4% | PC-3 prostate 93.2% | SK-MEL-5 melanoma 86.8% | UACC-62 melanoma 86.6% | LOX IMVI melanoma 85.5% | SK-MEL-28 melanoma 114% | SK-MEL-2 melanoma 66.4% | EKVX NSCLC 99% | SN12C renal 98.1% | UO-31 renal 44.2% | TK-10 renal 89.8% | ACHN renal 93.7% | CAKI-1 renal 84.9% | A498 renal 86.1% | CCRF-CEM leukemia 81.8% | MOLT-4 leukemia 73.4%

O=S(=O)(NCCNc1cc(-c2cn(-c3ccccc3)nc2-c2ccccc2)ccn1)c1cccc2ccccc12
inactive: HCT-15 colon 43.4% | HT29 colon 23.6% | SNB-75 CNS 59% | SNB-19 CNS 67% | U251 CNS 53.3% | PC-3 prostate 15.3% | SK-MEL-5 melanoma 26.5% | UACC-62 melanoma 56.5% | LOX IMVI melanoma 45.8% | SK-MEL-28 melanoma 62.9% | SK-MEL-2 melanoma 89.5% | EKVX NSCLC 36.5% | SN12C renal 58.9% | UO-31 renal 22.3% | TK-10 renal 66.8% | ACHN renal 51.7% | A498 renal 72.5% | CCRF-CEM leukemia 83.5% | MOLT-4 leukemia 28.4%

CCCCCCCC/C=C\CCCCCCCCOc1ccccc1CCOP(=O)(O)OCC[N+](C)(C)C
inactive: HCT-15 colon 46.7% | HT29 colon 10.9% | SNB-75 CNS 55.4% | SNB-19 CNS 20.1% | U251 CNS 13.3% | SK-MEL-5 melanoma 69.5% | UACC-62 melanoma 54.2% | LOX IMVI melanoma 60.6% | SK-MEL-28 melanoma 89.1% | SK-MEL-2 melanoma 84.6% | EKVX NSCLC 91.7% | SN12C renal 70.1% | UO-31 renal 65% | ACHN renal 80.6% | CAKI-1 renal 26.9% | A498 renal 82.7% | MOLT-4 leukemia 11.5%
active: PC-3 prostate 0.679% | TK-10 renal 1.11%

COc1cccc2cc(-c3cc4ccccc4[nH]3)c(=NC(=O)c3ccc(Cl)cc3)oc12
active: SNB-75 CNS 5.92%
inactive: HCT-15 colon 43.3% | HT29 colon 64.4% | SNB-19 CNS 53.5% | U251 CNS 43.9% | PC-3 prostate 38.5% | SK-MEL-5 melanoma 81.7% | UACC-62 melanoma 73.8% | LOX IMVI melanoma 75.5% | SK-MEL-28 melanoma 82.2% | SK-MEL-2 melanoma 83.3% | EKVX NSCLC 77.9% | SN12C renal 83.8% | UO-31 renal 58.4% | TK-10 renal 96.6% | ACHN renal 51.5% | CAKI-1 renal 53.8% | A498 renal 64.9% | MOLT-4 leukemia 61.5%

Cc1oc2nc[nH]c(=O)c2c1C(=O)/C=C/c1ccc(Cl)cc1
inactive: HCT-15 colon 19.9% | HT29 colon 12.9% | SNB-19 CNS 42% | U251 CNS 24.3% | PC-3 prostate 34.2% | SK-MEL-5 melanoma 37.5% | UACC-62 melanoma 18.2% | SK-MEL-28 melanoma 39.4% | SK-MEL-2 melanoma 55.7% | EKVX NSCLC 62% | SN12C renal 25.4% | UO-31 renal 37.9% | TK-10 renal 32.3% | ACHN renal 27.2% | CAKI-1 renal 26.1% | A498 renal 62.4% | MOLT-4 leukemia 40.7%
active: SNB-75 CNS -11.4% | LOX IMVI melanoma 8.44%

CCN1C(=O)N(CC)C2C1NN=c1s/c(=C\c3ccccn3)c(=O)n12 (configuration not stated)
active: HT29 colon 6.69% | SNB-75 CNS -24.4% | SK-MEL-5 melanoma 5.18% | A498 renal -29.2%
inactive: HCT-15 colon 33.5% | SNB-19 CNS 34.1% | U251 CNS 28.3% | PC-3 prostate 24.4% | UACC-62 melanoma 39.8% | LOX IMVI melanoma 42.6% | SK-MEL-28 melanoma 57.3% | SK-MEL-2 melanoma 39.9% | EKVX NSCLC 61.7% | SN12C renal 40.7% | UO-31 renal 43.8% | TK-10 renal 51.2% | ACHN renal 43.4% | CAKI-1 renal 30.2% | MOLT-4 leukemia 42.5%

CC(=O)c1cc(C(=O)c2ccc3c(c2)Sc2ccccc2N3)c2cc(C)ccn12
inactive: SNB-19 CNS 31.6% | U251 CNS 11.3% | PC-3 prostate 18% | UACC-62 melanoma 30.2% | LOX IMVI melanoma 17% | SK-MEL-28 melanoma 56.1% | SK-MEL-2 melanoma 35.8% | EKVX NSCLC 31.1% | SN12C renal 23.1% | UO-31 renal 28.4% | ACHN renal 22.9% | CAKI-1 renal 19% | CCRF-CEM leukemia 11.1% | MOLT-4 leukemia 13.1%
active: HCT-15 colon 8.38% | HT29 colon -57% | SNB-75 CNS 9.11% | SK-MEL-5 melanoma -26.6% | TK-10 renal -25.7% | A498 renal -16.4%

CCN1C(=O)N(CC)C2Nn3c(s/c(=C4\C(=O)N(C5CCCC5)c5ccccc54)c3=O)=NC21 (configuration not stated)
inactive: HCT-15 colon 51.2% | HT29 colon 21.3% | SNB-19 CNS 79.2% | U251 CNS 58.9% | PC-3 prostate 46.5% | SK-MEL-5 melanoma 34.8% | UACC-62 melanoma 61.9% | LOX IMVI melanoma 64.5% | SK-MEL-28 melanoma 73.4% | SK-MEL-2 melanoma 75.9% | EKVX NSCLC 59.7% | SN12C renal 70.6% | UO-31 renal 51.7% | TK-10 renal 88.1% | ACHN renal 59.2% | CAKI-1 renal 32.6% | A498 renal 30.8% | MOLT-4 leukemia 84.4%
active: SNB-75 CNS 8.34%

Cc1cc2c(C(C)C)c(O)c(O)c(C=NCCCCCCC(=O)O)c2c(O)c1-c1c(C)cc2c(C(C)C)c(O)c(O)c(C=NCCCCCCC(=O)O)c2c1O
inactive: HCT-15 colon 16.1% | HT29 colon 19% | SNB-75 CNS 50.1% | SNB-19 CNS 21.8% | U251 CNS 14.3% | PC-3 prostate 18.4% | SK-MEL-5 melanoma 30.2% | UACC-62 melanoma 28.7% | SK-MEL-28 melanoma 40.2% | SK-MEL-2 melanoma 28.5% | EKVX NSCLC 27.7% | SN12C renal 35.7% | UO-31 renal 28.8% | TK-10 renal 17.3% | ACHN renal 42.1% | CAKI-1 renal 63.3% | A498 renal 36.6% | CCRF-CEM leukemia 18.1% | MOLT-4 leukemia 18.5%
active: LOX IMVI melanoma 4.47%
